Assay results taken from PubChem BioAssay (NCI).
About 83,000 compounds went through this panel and 20% of them were active in at least one assay; those are over-represented in the sample as a whole.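 48-hour exposure, single concentration, 96-well plates; percent growth endpoint where 0 means no net growth. Active: below 10.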 Values without a mark were called inactive. Active and inactive are the calls of the source.

Legend:
Assay in all cases: NCI-60 one-dose screen, 48 h (100 = growth as untreated, 0 = no growth, -100 = all killed)
Details in all cases: 10 µM unless noted
SK-MEL-2 melanoma = test system: SK-MEL-2 melanoma
EKVX NSCLC = test system: EKVX NSCLC
SN12C renal = test system: SN12C renal
UO-31 renal = test system: UO-31 renal
TK-10 renal = test system: TK-10 renal
ACHN renal = test system: ACHN renal
CAKI-1 renal = test system: CAKI-1 renal
A498 renal = test system: A498 renal
CCRF-CEM leukemia = test system: CCRF-CEM leukemia
MOLT-4 leukemia = test system: MOLT-4 leukemia
SR leukemia = test system: SR leukemia
RPMI-8226 leukemia = test system: RPMI-8226 leukemia
OVCAR-8 ovarian = test system: OVCAR-8 ovarian
OVCAR-4 ovarian = test system: OVCAR-4 ovarian
SK-OV-3 ovarian = test system: SK-OV-3 ovarian
IGROV1 ovarian = test system: IGROV1 ovarian
OVCAR-3 ovarian = test system: OVCAR-3 ovarian
HS 578T breast = test system: HS 578T breast
NCI/ADR-RES ovarian = test system: NCI/ADR-RES ovarian
OVCAR-5 ovarian = test system: OVCAR-5 ovarian

SMILES	growth (SK-MEL-2 melanoma)	growth (EKVX NSCLC)	growth (SN12C renal)	growth (UO-31 renal)	growth (TK-10 renal)	growth (ACHN renal)	growth (CAKI-1 renal)	growth (A498 renal)	growth (CCRF-CEM leukemia)	growth (MOLT-4 leukemia)	growth (SR leukemia)	growth (RPMI-8226 leukemia)	growth (OVCAR-8 ovarian)	growth (OVCAR-4 ovarian)	growth (SK-OV-3 ovarian)	growth (IGROV1 ovarian)	growth (OVCAR-3 ovarian)	growth (HS 578T breast) [%]	growth (NCI/ADR-RES ovarian)	growth (OVCAR-5 ovarian) [%]
CCCCCCn1c(O)c(N=Nc2nc(-c3cc4ccccc4oc3=O)cs2)c2ccccc21	79.7%	1.67% (active)	63.8%	75.1%	90.4%	81.4%	58.9%	88%	5.68% (active)	23.4%	12%	60.9%	34.1%	-48.2% (active)	96.9%	-62.4% (active)	-94.9% (active)	60.5	50.2%	
CN1CCc2c(sc3ncnc(N/N=C/c4ccc(Cl)cc4Cl)c23)C1	9% (active)	33.1%	-32.8% (active)	-95.7% (active)	-84% (active)	-66.6% (active)	-61.6% (active)	28.5%	-8.48% (active)	1.96% (active)	-16.5% (active)	-9.12% (active)	6.87% (active)	-40.6% (active)	0.686% (active)	30.4%	-56.5% (active)		8.35% (active)	
S=C(NCCc1ccccc1)Nc1ccc(OCc2nc3ccccc3[nH]2)cc1	121%	101%	96.8%	84.3%	112%	104%	87.3%	111%	96.7%	100%	95.7%	101%	102%		99.4%	113%	112%	109	110%	105
COc1cc(/C=C2\C(=N)N=C(SCc3nc4ccccc4[nH]3)NC2=O)ccc1O	105%	101%	103%	64.2%	155%	98.1%	86%	113%	99.4%	99.2%	88.5%	85%	101%	96.6%	103%	106%	103%	93.3	99%	
C/C(=N\N=C1/C(=O)Nc2ccccc21)c1ccc2c(c1)Nc1ccccc1S2	80.5%	43.7%	42.1%	34.4%	78.7%	56.1%	49.4%	28.2%	45.8%	11.4%	44.5%	38.7%		37.4%	101%	45.6%	34.9%	72.1	59.4%	83.7
CCN(CC)c1ccc(/C=N/Nc2nc(-c3ccc(C)cc3)cs2)c(O)c1	79.7%	79.2%	99.7%	83.2%	86.9%	96.3%	78%	105%	88.2%	80%	92.9%	74.3%		89.7%	108%	96.3%	92.1%	108	92.5%	93.2
C[C@H](Nc1nc(NCCc2ccccc2)nc2ccccc12)c1ccccc1	-92% (active)	-86.2% (active)	-94.6% (active)	-95.9% (active)	-93.6% (active)	-97.2% (active)	-85.9% (active)	-69.5% (active)	-16.3% (active)	-60.3% (active)	-64.3% (active)	-37.5% (active)	-78.6% (active)	-31.4% (active)	-88.9% (active)	-84.6% (active)	-70.1% (active)		-73.9% (active)	
CC12CC[C@@H]3[C@]4(C)COC(c5cn[nH]c5-c5cccc(Br)c5)O[C@@H]4CC[C@@]3(C)[C@@H]1CC(C1=CCOC1=O)O2 (stereo not given in full)	31.6%	28.2%	43.3%	14.9%	58.6%	26.5%	39.9%	81.8%	9.66% (active)	4.43% (active)	28%	13.2%	31%		53.8%	48.7%	40.6%	51.5	25.3%	76.8
